Screening data as filed in PubChem.
USP1-UAF1 inh – Inhibitors of USP1/UAF1: Primary Screen | 390,000 compounds, 0.23% hits | AID 743255, 2014 | recombinant USP1/UAF1, Ub-Rhodamine cleavage fluorescence | Potency, µM (titrated, usually from 57.1 µM), inactives show at the top dose activity change, negative = inhibition, actives largely listed as inhibitors | Ubiquitin carboxyl-terminal hydrolase 1 (Homo sapiens), O94782; further: potency means the concentration at half of the fitted maximal effect; nearly all actives have a fitted effect of over 60% in size
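Step one: compound is pinned into 1nM USP1/UAF1 in HEPES pH 7.8 buffer with TCEP. Step two: 15 min room-temperature incubation. Step three: Ub-Rho (150nM final) starts cleavage, tracked by fluorescence over six one-minute reads.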
Tau ThT inhib – qHTS for Inhibitors of Tau Fibril Formation, Thioflavin T Binding. Microtubule-associated protein tau (Homo sapiens), P10636. recombinant tau K18 P301L, heparin-induced fibrillization, ThT fluorescence. Potency, µM (highest dose often 57.4 µM), without a hit: at the highest dose activity, negative = inhibition, actives largely listed as inhibitors. 270,000 compounds, 2.1% hits; further: potency means the concentration at half of the fitted maximal effect; nearly all actives have a fitted effect of over 55% in size
Target sequence (P10636 561-689 P618L limits assumed): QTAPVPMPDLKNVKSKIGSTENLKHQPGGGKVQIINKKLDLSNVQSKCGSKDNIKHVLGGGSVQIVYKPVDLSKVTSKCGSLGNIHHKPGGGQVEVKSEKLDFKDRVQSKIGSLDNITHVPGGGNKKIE
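Heparin-induced fibrillization of the P301L-mutant K18 repeat-domain fragment of human tau was followed by ThT binding in quantitative high-throughput format.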
Tau fluor cs – Counterscreen qHTS for Inhibitors of Tau Fibril Formation, Fluorescence Polarization; Potency, µM (titrated, usually from 57.7 µM), without a hit: at the top dose activity change, negative = decrease; AID 1463, 2008; tau K18 P301L (four-repeat tau fragment) Alexa594 fluorescence, heparin fibrillization; 280,000 compounds, 0.93% hits; further: potency means the concentration at half of the fitted maximal effect; nearly all actives have a fitted effect of over 55% in size
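Human K18 P301L tau (15 uM unlabeled plus 0.24 uM Alexa 594-labeled, final) in 100 mM sodium acetate pH 7 was mixed with compound and 20 uM heparin and incubated 6 hr at 37 C.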
FBPA coupling cs – qHTS Assay for Inhibitors of Fructose-1,6-bisphosphate Aldolase from Giardia Lamblia: Coupling assay counterscreen; activity change, negative = inhibition, % at 58.2 µM, hits read low; coupling enzyme system counterscreen, AmpLite Red fluorescence; AID 2472, 2010; 290,000 compounds, 0.67% hits; in the data active means activity change below about -30%
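Counterscreen lacking aldolase: glyceraldehyde-3-phosphate coupling-enzyme reagent preincubated 10 min at RT with compound (at 57.5 uM final), then substrate/coupling system with AmpLite Red added; fluorescence read at 525/598 nm after 20 min RT.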
Tau fibril FP – qHTS for Inhibitors of Tau Fibril Formation, Fluorescence Polarization | K18 P301L tau heparin fibrillization, Alexa594 FP, 6 h | 280,000 compounds, 0.39% hits | Potency, µM (doses to about 57.7 µM), for the others: top-dose activity, negative = inhibition, most hits filed as inhibitors; further: potency means the concentration at half of the fitted maximal effect; nearly all actives have a fitted effect of over 55% in size
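Compound effects on tau fibrillization are measured by Alexa 594 fluorescence polarization (ex 555, em 632 nm). K18 P301L tau is used at 15 uM with 0.24 uM labeled tracer, and 20 uM heparin induces aggregation over 6 hr at 37 C.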
* marks the source's active call; other numbers are inactive results; ? = inconclusive; nt = no result given; [ ] = dose if it differs, or a comment. Only some compounds are listed: those with a hit (about 2.3% of all), similar ones and a draw of the others. Unless noted, the call rests on the fitted dose curve; in most records, active means well fitted curve in the direction sought with a large enough effect; inconclusive means small, poorly fitted or top-dose-only effect, or another doubt; inactive means no such curve, though single readings can be large; an effect the other way counts as inactive or inconclusive. On the % scale 0 is the no-effect control and ±100 the full control effect.

SMILES | USP1-UAF1 inh | Tau ThT inhib | Tau fluor cs | FBPA coupling cs | Tau fibril FP
CC[C@H]1C(c2ccc(F)cc2)=NN(c2ccccc2)[C@@H]1CO | -27% | ? | 22µM*[quencher] | -3 | ?
CC(=O)c1cc(NC(=O)c2ccccc2)c(=O)oc1C | -16% | 28µM* | -14% | 3 | ?
COc1ccccc1C1CCN(c2ccc([N+](=O)[O-])c(OC)c2)CC1 | -19% | 8.9µM* | ? | -6 | -10%
O=C1Cc2ccccc2C(=O)N1Cc1ccccc1 | 3.2µM* | ? | -15% | -43* | 0%
O=C(NCc1ccc(Cl)cc1)C1CCN(S(=O)(=O)c2ccc3c(c2)CCCN3C(=O)C2CCC2)CC1 | -7% | -11% | -21% | nt | 4%
O=S(=O)(c1ccc(NC(=S)NCCC(c2ccccc2)c2ccccc2)cc1)N1CCOCC1 | -2% | 10% | ? | -4 | 14µM*
COc1ccc(-c2c(-c3ccc(O)cc3O)n[nH]c2C(F)(F)F)cc1 | ? | -17% | 11µM*[quencher] | 1 | 5%
CCCc1nn2c(=O)cc(CSCC(=O)Nc3ccc(OC)cc3)nc2s1 | -19% | nt | nt | -2 | nt
O=C(O)c1cc([N+](=O)[O-])ccc1Nc1ccccc1 | -19% | ? | -4% | -5 | 13%
Clc1ccc(-c2csc(N/N=C/c3cccnc3)n2)c(Cl)c1 | -2% | ? | ? | -2 | ?
CCOC(=O)CC1C(=O)NCCN1c1nc2c(C)cccn2c(=O)c1/C=C1\SC(=S)N(CC(C)C)C1=O (configuration not stated) | nt | 10µM* | -13% | -9 | -11%
Cc1ccc(C(=O)/C=C/c2ccc3ncccc3c2)cc1 | ? | nt | nt | 0 | nt
CCN1CC=C2C(C#N)=C(N)C(C#N)(C#N)C(CCc3ccccc3)C2C1 (configuration not stated) | 22µM* | ? | -26% | -4 | -17%
COc1ccc(OC)c(/C=N/c2oc(-c3ccco3)c(-c3ccco3)c2C#N)c1 | -7% | ? | ? | -44* | 2%
CCn1ncc(NC(=O)Nc2cccc(C(F)(F)F)c2)c1C(N)=O | -18% | 10% | 1% | 1 | 6%
CCN1C(=O)C2(C(C#N)=C(N)Oc3c2c(C)nn3-c2ccccc2)c2ccccc21 (configuration not stated) | -16% | 16µM* | ? | -45* | ?
O=c1/c(=C\c2cc([N+](=O)[O-])cc([N+](=O)[O-])c2O)sc2nc3ccccc3n12 | ? | 5µM* | ? | -32* | ?
COc1cc(/C=C2\SC(=O)N(Cc3ccc(F)cc3)C2=O)cc([N+](=O)[O-])c1O | -27% | 14µM* | -18% | 6 | 16%
CN(C)c1cccc2c1c(NC(=O)c1ccc(F)cc1)nn2C | ? | -12% | -9% | -28 | -1%
CSC1=NSC2=NC(=O)/C(=C/c3coc4ccccc4c3=O)C(=N)N12 | 25µM* | 18µM* | ? | 5 | ?
O=C(Nc1ccc(F)cc1)Nc1csc2ccccc12 | ? | nt | 8.9µM*[quencher] | -9 | 2%
CCN1CCN(c2cc(C)c3cc(NC(=O)c4cc(OC)c(OC)c(OC)c4)ccc3n2)CC1 | -21% | ? | ? | nt | 12%
Cc1ccccc1C(=O)Nc1nnc2n1CCS2 | -19% | 4% | 6% | nt | 8%
O=C(Nc1ccc(-c2csc(Nc3ccc(Cl)cc3)n2)cc1)c1ccccc1 | -14% | nt | nt | nt | nt
COc1ccc(-c2nsc(SCC(=O)Nc3ccc4c(c3)OCO4)n2)cc1 | -6% | 6% | 5% | 2 | -8%
SMILES | USP1-UAF1 inh | Tau ThT inhib | Tau fluor cs | FBPA coupling cs | Tau fibril FP
CCSCCc1nnc(NC(=O)Nc2cccc(C(F)(F)F)c2)s1 | -8% | 6% | ? | 1 | 11µM*
CCOC(=O)c1cc(-c2ccc(C)cc2)n(CC(=O)Nc2ccc(OC)c(Cl)c2)c1C | -11% | 8% | -10% | nt | -4%
O=C1/C(=C/c2ccc(C(=O)O)cc2)CCC/C1=C\c1ccc(C(=O)O)cc1 | -19% | 10µM* | -9% | 15 | ?
Cc1[nH]c2ccccc2c1/C=N/NC(=O)c1ccccc1 | -22% | nt | nt | 1 | nt
CCN(CC)c1ccc(N=Cc2c(C)[nH]c3ccccc23)cc1 | ? | 8.9µM* | ? | -18 | ?
S=C(Nc1ccc2nsnc2c1)NC1CCCCC1 | -18% | 28µM* | ? | -67* | ?
O=C1NC2=C(C(=O)c3ccccc32)C(c2ccccc2)N1 (configuration not stated) | 1% | 22µM* | -22% | 1 | ?
O=[N+]([O-])c1cc(Cl)ccc1Sc1cccc2cccnc12 | -29% | -15% | -25% | -23 | 13%
Cc1nn(-c2ccccn2)c2c1C(=O)C(Br)CC2 (configuration not stated) | -11% | 2.8µM* | ? | -64* | 3.2µM*
CCc1ccc(Nc2sc(C(=O)c3ccccc3)c(N)c2S(C)(=O)=O)cc1 | 2% | -7% | -25% | nt | -4%
CC[C@H](C)[C@H](NC(=O)[C@H](CO)NC(=O)[C@@H](NC(=O)[C@H](CO)NC(=O)[C@@H](NC(=O)[C@H](CC(N)=O)NC(=O)[C@H](Cc1ccccc1)NC(=O)[C@H](CO)NC(=O)[C@H](CS)NC(=O)[C@H](CC(N)=O)NC(=O)[C@H](CCCCN)NC(=O)[C@@H](NC(=O)[C@H](CCC(=O)O)NC(=O)CN)[C@@H](C)CC)[C@@H](C)CC)[C@@H](C)O)C(=O)N[C@@H](CCCN=C(N)N)C(=O)O | nt | nt | nt | 1 | nt
CC(=O)Nc1ccc(NC(=O)CCCc2c[nH]c3ccccc23)cc1 | -11% | ? | -8% | 3 | 9%
Cc1cc(O)c(Oc2cc(C)cc(O)c2O)c(O)c1 | -16% | 5.6µM* | ? | -13 | ?
CCN(CC)c1ccc(C=N/C(C#N)=C(\N)C#N)cc1 | -9% | 2µM* | 14% | -3 | ?
CC(=O)Nc1sc(NC(=O)c2ccc([N+](=O)[O-])cc2)nc1-c1cccs1 | -8% | 7.9µM* | ? | 2 | 2%
Cc1cc(C)cc(NC(=O)CN2C(=O)CSc3ccc(S(=O)(=O)N(C)C)cc32)c1 | -19% | -2% | -14% | nt | -2%
COc1cccc(-c2cc(C(F)(F)F)c3c(N)c(C#N)sc3n2)c1 | nt | -4% | -3% | -4 | -2%
CCOC(=O)N1CCC(NC(=O)c2oc3c(C)c(C)ccc3c2C)CC1 | -26% | nt | nt | nt | nt
CSc1nc2sc3c(c2c(=O)n1-c1ccccc1)CCC(C(C)(C)C)C3 (configuration not stated) | -29% | -14% | -5% | nt | 2%
CCOc1ccc(NC(=O)c2c(NCc3cccs3)sc3c2CCC(C)C3)cc1 (configuration not stated) | -5% | ? | -24% | nt | 4%
O=C(Nc1nnc(COc2ccc(Cl)cc2)s1)c1ccco1 | -19% | 32µM* | -24% | 5 | ?
C[C@H]1Cc2c(COc3ccccc3)nc3c(c2CO1)CN(S(=O)(=O)c1ccc(C#N)cc1)CC3 | nt | -13%[11.5 µM] | -21%[11.6 µM] | 1 | -4%[11.6 µM]
Cc1ccc(Nc2nc(-c3sc(NC(=O)c4ccc([N+](=O)[O-])cc4)nc3C)cs2)cc1 | nt | 3.2µM* | ? | 2 | 4%
